Laboratory results published in PubChem BioAssay (Tox21).
Records with an inconclusive call do not appear. Active and inactive are the calls of the source. Unless noted, calls come from the whole dose curve; as a rule, active = well fitted curve in the direction sought with a large enough effect in the repeat runs; inconclusive = weak or mixed curves; inactive = no such curve, though single readings can be large; an effect the other way counts as inactive or inconclusive.

Columns and labels:
[1] = qHTS assay to identify small molecule agonists of the RXR signaling pathway - cell viability counter screen (AID 1159529);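 note: HEK 293T cells carrying an RXR-alpha UAS beta-lactamase reporter; series mostly up to about 77 µM; nearly all actives have a fitted effect of over 50% in size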
How it was run: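 HEK 293T RXRa-bla cells, 2% CS-FBS; 5 h settle; cpd 16 h 37 C, 5% CO2; CellTiter-Glo 30 min RT, luminescence. Tetraoctyl ammonium bromide as positive control.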

[2] = qHTS assay to identify small molecule antagonists of the retinoid acid receptor (RAR) signaling pathway - cell viability counter screen (AID 1159551); note: nearly all actives have a fitted effect of over 35% in size
How it was run: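 Viability of C3RL4 cells is quantified from ATP by luminescence after 6 h treatment at 37 C with compounds and 1 uM retinol.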

[3] = qHTS assay to identify small molecule antagonists of the estrogen related receptor (ERR) signaling pathway from Tox21 library - cell viability counter screen (AID 1224834); note: nearly all actives have a fitted effect of over 30% in size
How it was run: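 In this quantitative HTS format, ERR cells receive compounds in DMSO and are incubated for 17.5 h at 37 C. Live-cell protease activity is then detected with CellTiter-Fluor.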

[4] = biological target: Luciferin 4-monooxygenase (Photinus pyralis) (UniProt P08659); experiment: qHTS assay to identify small molecule inhibitors of firefly luciferase (AID 1224835); note: series mostly up to about 120 µM; nearly all actives have a fitted effect of over 25% in size
Sequence of Luciferin 4-monooxygenase (Photinus pyralis) (P08659 whole entry, looked up): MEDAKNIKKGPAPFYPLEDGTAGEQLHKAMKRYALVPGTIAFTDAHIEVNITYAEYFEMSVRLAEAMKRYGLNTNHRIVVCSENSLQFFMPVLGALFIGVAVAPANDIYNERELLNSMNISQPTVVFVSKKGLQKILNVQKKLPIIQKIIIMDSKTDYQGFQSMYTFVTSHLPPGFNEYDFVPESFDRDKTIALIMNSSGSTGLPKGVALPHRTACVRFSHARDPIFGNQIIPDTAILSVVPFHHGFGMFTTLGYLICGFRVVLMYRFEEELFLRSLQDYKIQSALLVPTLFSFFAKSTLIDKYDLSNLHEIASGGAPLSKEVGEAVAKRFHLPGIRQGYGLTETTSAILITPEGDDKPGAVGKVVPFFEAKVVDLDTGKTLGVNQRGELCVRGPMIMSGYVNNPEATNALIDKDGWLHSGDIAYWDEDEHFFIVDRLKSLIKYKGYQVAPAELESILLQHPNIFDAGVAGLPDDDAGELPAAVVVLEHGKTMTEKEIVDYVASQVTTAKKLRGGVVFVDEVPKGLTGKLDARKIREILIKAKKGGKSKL
How it was run: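 Biochemical qHTS: compounds run as interplate titrations against purified firefly enzyme, with D-luciferin and ATP each at its KM concentration. Light output recorded by CCD imaging.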

[5] = qHTS assay to identify small molecule agonists of the constitutive androstane receptor (CAR) signaling pathway - cell viability counter screen (AID 1224836); note: series mostly up to about 92 µM; nearly all actives have a fitted effect of over 45% in size
How it was run: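 HepG2-CYP2B6-hCAR, 2500 cells/well, 4 h pre-incubation; cpd 15 conc + PK11195 0.75 uM final; 23 h, 37 C/5% CO2; CellTiter-Fluor, fluorescence.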

[6] = qHTS assay to identify small molecule antagonists of the constitutive androstane receptor (CAR) signaling pathway - cell viability counter screen (AID 1224837); note: series mostly up to about 92 µM; nearly all actives have a fitted effect of over 45% in size
How it was run: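 In quantitative HTS format, compounds at 15 concentrations were applied to HepG2 cells double-transfected with hCAR and CYP2B6-2.2kb under 50 nM CITCO stimulation; live-cell protease activity was read after 23 hr via CellTiter-Fluor.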

[7] = biological target: Nuclear receptor subfamily 1 group I member 3 (Homo sapiens) (UniProt Q14994); experiment: qHTS assay to identify small molecule antagonists of the constitutive androstane receptor (CAR) signaling pathway (AID 1224838); note: nearly all actives have a fitted effect of over 40% in size
Sequence of Nuclear receptor subfamily 1 group I member 3 (Homo sapiens) (Q14994 whole entry, looked up): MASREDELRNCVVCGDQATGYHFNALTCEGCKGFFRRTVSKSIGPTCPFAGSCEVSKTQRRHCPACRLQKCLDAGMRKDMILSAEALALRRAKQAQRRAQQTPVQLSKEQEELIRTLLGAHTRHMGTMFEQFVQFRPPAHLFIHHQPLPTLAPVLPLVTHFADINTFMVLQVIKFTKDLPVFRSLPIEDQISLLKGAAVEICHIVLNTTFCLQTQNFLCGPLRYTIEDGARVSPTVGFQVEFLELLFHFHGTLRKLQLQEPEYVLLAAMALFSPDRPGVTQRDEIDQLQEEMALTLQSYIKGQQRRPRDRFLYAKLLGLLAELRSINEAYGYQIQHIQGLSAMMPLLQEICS
How it was run: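 CITCO-stimulated (50 nM final) HepG2 cells stably transfected with hCAR and CYP2B6-2.2kb luciferase were exposed to compounds at 15 concentrations for 24 h at 37 C/5% CO2. A luciferase reagent was added and luminescence recorded after 30 min.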

[8] = biological target: Nuclear receptor subfamily 1 group I member 3 (Homo sapiens) (UniProt Q14994); experiment: qHTS assay to identify small molecule agonists of the constitutive androstane receptor (CAR) signaling pathway (AID 1224839);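 note: HepG2 cells stably carrying human CAR and a CYP2B6 luciferase reporter; series mostly up to about 92 µM; nearly all actives have a fitted effect of over 15% in size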
How it was run: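 HepG2-CYP2B6-hCAR cells, 2500/well, 4 h pre-incubation; compounds 15 conc.; PK11195 0.75 uM final; 24 h, 37 C/5% CO2; ONE-Glo luciferase read.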

[9] = qHTS assay to identify small molecule antagonists of the estrogen related receptor signaling pathway with the pleiotropic PPARgamma coactivator (PGC) from Tox21 10K library - cell viability counter screen (AID 1224840; active = well fitted cell-killing curve with a large enough effect in the repeat runs, not every such curve was filed as active; note: nearly all actives have a fitted effect of over 40% in size)
How it was run: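 Viability counter screen, PGC/ERR cells: 17.5 h compound exposure at 37 C, CellTiter-Fluor fluorescence endpoint.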

[10] = biological target: Thyrotropin receptor (Homo sapiens) (UniProt P16473); experiment: qHTS assay to identify small molecule agonists of the thyroid stimulating hormone receptor (TSHR) signaling pathway (AID 1224843; calls by dose curve; note: nearly all actives have a fitted effect of over 45% in size)
Sequence of Thyrotropin receptor (Homo sapiens) (P16473 whole entry, looked up): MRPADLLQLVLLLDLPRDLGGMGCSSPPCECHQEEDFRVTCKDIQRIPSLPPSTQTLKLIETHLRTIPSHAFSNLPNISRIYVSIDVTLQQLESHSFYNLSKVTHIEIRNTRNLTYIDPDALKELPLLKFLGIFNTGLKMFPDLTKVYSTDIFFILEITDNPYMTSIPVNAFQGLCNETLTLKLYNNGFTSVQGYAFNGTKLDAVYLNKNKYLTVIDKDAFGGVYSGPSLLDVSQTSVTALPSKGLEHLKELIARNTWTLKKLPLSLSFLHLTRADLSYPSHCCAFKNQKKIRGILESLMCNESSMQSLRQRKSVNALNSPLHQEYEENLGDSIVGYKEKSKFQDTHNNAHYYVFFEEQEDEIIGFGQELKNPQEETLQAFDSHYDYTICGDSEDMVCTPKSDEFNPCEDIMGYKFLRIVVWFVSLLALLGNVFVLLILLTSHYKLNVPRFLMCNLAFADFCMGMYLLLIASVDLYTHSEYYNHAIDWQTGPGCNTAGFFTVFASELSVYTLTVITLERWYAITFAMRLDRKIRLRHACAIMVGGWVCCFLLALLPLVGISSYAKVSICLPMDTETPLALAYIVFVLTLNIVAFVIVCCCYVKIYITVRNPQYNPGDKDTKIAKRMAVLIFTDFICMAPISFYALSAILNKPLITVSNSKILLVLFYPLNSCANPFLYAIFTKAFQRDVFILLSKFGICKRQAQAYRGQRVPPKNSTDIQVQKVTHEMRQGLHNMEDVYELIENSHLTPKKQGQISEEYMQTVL
How it was run: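 Agonist-mode screen: TSHR HEK293 cells received test chemicals for half an hour at room temperature, then HTRF cAMP detection reagents for one hour prior to fluorescence measurement. Each chemical ran as a 15-concentration series, triplicated.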

[11] = qHTS assay to identify small molecule antagonists of the estrogen related receptor (ERR) signaling pathway - cell viability counter screen (AID 1224818); note: series mostly up to about 46 µM
How it was run: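 Cytotoxicity check run alongside the ERR antagonist screen: cells exposed to test compounds 17.5 h at 37 C, viability taken as CellTiter-Fluor fluorescence intensity.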

[12] = qHTS assay to identify small molecule antagonists of the estrogen related receptor (ERR) signaling pathway (AID 1224819;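 note: luminescence from an ERR-driven luciferase reporter measured with One-Glo reagent; series mostly up to about 46 µM; nearly all actives have a fitted effect of over 50% in size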)
How it was run: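 ERR reporter cells were plated at 2,000 cells/well and left 6 h at 37 C/5% CO2 before pin-tool transfer of compounds in DMSO. After 18 h at 37 C, One-Glo was added and luminescence was read 30 min later at room temperature.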

[13] = qHTS assay to identify small molecule agonists of the estrogen related receptor (ERR) signaling pathway (AID 1224820)
How it was run: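 An ERR cell line provided by NTP was seeded at 2,000 cells per well and allowed to settle for 6 h before compounds in DMSO were added. After 18 h at 37 C, luciferase activity was measured by One-Glo luminescence.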

[14] = qHTS assay to identify small molecule antagonists of the estrogen related receptor signaling pathway with the pleiotropic PPARgamma coactivator (PGC) cell viability counter screen (AID 1224822; note: series mostly up to about 46 µM)
How it was run: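 Viable cell signal (CellTiter-Fluor, 30 min, 37 C/5% CO2) was measured in PGC/ERR cells after a 17.5 h compound incubation.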

[15] = qHTS assay to identify small molecule agonists of the estrogen related receptor signaling pathway with the pleiotropic PPARgamma coactivator (PGC) (AID 1224823)
How it was run: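 Compounds dissolved in DMSO are added by pin tool to PGC/ERR cells that have settled for 6 h, and incubation continues 18 h at 37 C. Reporter output is measured as One-Glo luminescence.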

[16] = qHTS assay to identify small molecule agonists of the estrogen related receptor signaling pathway with the pleiotropic PPARgamma coactivator (PGC) from Tox21 10K library (AID 1224842); note: nearly all actives have a fitted effect of over 15% in size
How it was run: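 PGC/ERR reporter cell line, 2,000 cells per well, incubated 6 h at 37 C before 23 nL compound in DMSO was added. After 18 h at 37 C, One-Glo luminescence read following 30 min at room temperature.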

[17] = qHTS assay to identify small molecule agonists of the retinoic acid receptor (RAR) signaling pathway (AID 1159553)
How it was run: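 Compounds dissolved in DMSO were pinned onto C3RL4 cells seeded the previous day, and plates were held 6 hr at 37 C. RARE-driven luciferase output was then read by luminescence.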

[18] = qHTS assay to identify small molecule antagonists of the estrogen related receptor signaling pathway with the pleiotropic PPARgamma coactivator (PGC) from Tox21 10K library (AID 1224841; call rule not given here; note: series mostly up to about 92 µM; actives are mostly falling curves and most rising ones were filed inactive; nearly all actives have a fitted effect of over 50% in size)
How it was run: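 In the PGC/ERR line, DMSO solutions of test chemicals are pin-delivered to 2,000 cells/well six hours after dispensing. Following eighteen hours' incubation, One-Glo reagent is added and luminescence recorded.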

Measured: Potency

CCCC(=O)Nc1ccc(O)c(C(C)=O)c1
inactive: [1] | [2] | [3] | [4] | [5] | [6] | [7] | [8] | [9]

Cc1cccc(C)c1NC(=O)CN(CC(=O)O)CC(=O)O
inactive: [1] | [2] | [3] | [4] | [5] | [6] | [7] | [8] | [9] | [10]

O=C(CS)Nc1ccccc1
inactive: [1] | [2] | [3] | [4] | [5] | [6] | [9] | [10]

O=C(NCCO[N+](=O)[O-])c1cccnc1
inactive: [1] | [2] | [3] | [4] | [5] | [6] | [7] | [8] | [9] | [10]

COC(=O)c1ccc(I)cc1S(=O)(=O)NC(=O)Nc1nc(C)nc(OC)n1
inactive: [1] | [2] | [3] | [4] | [5] | [6] | [7] | [8] | [9] | [10]

CCCCCCCCCOS(=O)(=O)O
inactive: [1] | [2] | [3] | [4] | [5] | [6] | [7] | [8] | [9]

O=C(O)c1ccco1
inactive: [1] | [2] | [3] | [4] | [5] | [6] | [9]

c1ccc(-c2ccccn2)nc1
inactive: [1] | [2] | [11] | [12] | [13] | [14] | [15] | [3] | [4] | [5] | [6] | [9] | [16] | [10]

C=CCOC(=O)CCC1CCCCC1
inactive: [1] | [2] | [3] | [4] | [5] | [6] | [7] | [8] | [9] | [16] | [10]

Cc1c(N)cccc1[N+](=O)[O-]
inactive: [1] | [2] | [17] | [4] | [5] | [6] | [7] | [8] | [9] | [18] | [16] | [10]
